Compounds without any hit were thinned out: in the full panel of roughly 83,000, 20% have a hit.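 Step 1: grow cells in 96-well plates. Step 2: add test compound at a single concentration. Step 3: incubate 48 h. Step 4: record percent growth.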 Calls of active or inactive are those of the source. How the source made its calls: active means growth percent below 10; inactive means the rest.
Test system: HT29 colon
Assay: NCI-60 one-dose screen, 48 h (100 = growth as untreated, 0 = no growth, -100 = all killed)
Details: 10 µM unless noted

`CCS(=O)(=O)Nc1cccc(Nc2c3cccc(C)c3nc3c(C)cccc23)c1OC` was tested. Which growth did it give?
The growth was 11.3% (inactive).

With `Cc1nn(-c2ccccc2)c2nc3c(nc12)C1=NCCN1C(c1ccc(Cl)cc1)N3` (centres undefined) as the molecule, how does the growth read?
The growth was 19% (inactive).

How did the growth turn out when `O=C(Nc1cccc(C2=NCCN2)c1)c1ccc(N=Nc2ccc(C(=O)Nc3cccc(C4=NCCN4)c3)cc2)cc1` was run?
Its growth is 71.8% (inactive).

`COC(=O)[C@@H](Cc1c[nH]c2ccccc12)NC(=O)/C=C/c1ccccc1` was tested. Which growth did it give?
The growth was 85.5% (inactive).

How did the growth turn out when `CCOC(=O)C(CCCCC(NC(C)=O)(C(=O)OCC)C(=O)OCC)(NC(C)=O)C(=O)OCC` was run?
Its growth is 100% (inactive).

How did the growth turn out when `COc1ccc(-c2cc(-c3cc4ccccc4oc3=O)n(-c3ccccc3)n2)cc1` was run?
Its growth is 83.8% (inactive).

`CC(C)N(C(=S)SSC(=S)N(C(C)C)C(C)C)C(C)C` was tested. Which growth did it give?
The growth was 88.1% (inactive).

With `CCOC(OCC)c1cnc2nc(NC(C)=O)[nH]c(=O)c2n1` as the molecule, how does the growth read?
Its growth is 90.6% (inactive).

Which growth does the source give for `CC(C)(C)c1cc(C[P+](c2ccccc2)(c2ccccc2)c2ccccc2)cc(C(C)(C)C)c1O` here?
The growth was -13.1% (active).

`N#Cc1ccc(-c2ccc(-c3cccs3)o2)cc1F` was tested. Which growth did it give?
Its growth is 84.5% (inactive).

Which growth does the source give for `CCN(C(=O)CCl)C(C)(C)C(SSSC(c1ccc(Cl)cc1)C(C)(C)N(CC)C(=O)CCl)c1ccc(Cl)cc1` (centres undefined) here?
The growth was 18% (inactive).

`N=C(N)c1ccc(-c2ccc(-c3ccco3)o2)cc1F` was tested. Which growth did it give?
The growth was -2.59% (active).

With `COc1ccc(/C=C/c2nc(NCCCN(C)C)c3ccccc3n2)cc1` as the molecule, how does the growth read?
Its growth is 11.5% (inactive).

With `COc1cc2c(cc1OC)-c1cc(OC)c(OC)cc1C(CN(C)C)C2` (centres undefined) as the molecule, how does the growth read?
The growth was 78.4% [100 µM] (inactive).

Reference: PubChem BioAssay (NCI)
